Out of some 310,000 compounds screened, about 14,000 (4.5%) showed an effect of 50% or more. Effects have a minus sign here. The sample holds strong results, similar compounds and a random draw of the others, so the mix is not that of the screen.
Biological target: human ether-à-go-go-related gene (hERG) potassium channel (human, UniProt Q12809)
Assay: primary screen, population patch clamp on CHO cells stably expressing hERG; higher = less effect of the substance
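Note: peak tail current of the secondary pulse compared with the same well before compound.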

human ether-à-go-go-related gene (hERG) potassium channel, sequence (Q12809 whole entry, looked up): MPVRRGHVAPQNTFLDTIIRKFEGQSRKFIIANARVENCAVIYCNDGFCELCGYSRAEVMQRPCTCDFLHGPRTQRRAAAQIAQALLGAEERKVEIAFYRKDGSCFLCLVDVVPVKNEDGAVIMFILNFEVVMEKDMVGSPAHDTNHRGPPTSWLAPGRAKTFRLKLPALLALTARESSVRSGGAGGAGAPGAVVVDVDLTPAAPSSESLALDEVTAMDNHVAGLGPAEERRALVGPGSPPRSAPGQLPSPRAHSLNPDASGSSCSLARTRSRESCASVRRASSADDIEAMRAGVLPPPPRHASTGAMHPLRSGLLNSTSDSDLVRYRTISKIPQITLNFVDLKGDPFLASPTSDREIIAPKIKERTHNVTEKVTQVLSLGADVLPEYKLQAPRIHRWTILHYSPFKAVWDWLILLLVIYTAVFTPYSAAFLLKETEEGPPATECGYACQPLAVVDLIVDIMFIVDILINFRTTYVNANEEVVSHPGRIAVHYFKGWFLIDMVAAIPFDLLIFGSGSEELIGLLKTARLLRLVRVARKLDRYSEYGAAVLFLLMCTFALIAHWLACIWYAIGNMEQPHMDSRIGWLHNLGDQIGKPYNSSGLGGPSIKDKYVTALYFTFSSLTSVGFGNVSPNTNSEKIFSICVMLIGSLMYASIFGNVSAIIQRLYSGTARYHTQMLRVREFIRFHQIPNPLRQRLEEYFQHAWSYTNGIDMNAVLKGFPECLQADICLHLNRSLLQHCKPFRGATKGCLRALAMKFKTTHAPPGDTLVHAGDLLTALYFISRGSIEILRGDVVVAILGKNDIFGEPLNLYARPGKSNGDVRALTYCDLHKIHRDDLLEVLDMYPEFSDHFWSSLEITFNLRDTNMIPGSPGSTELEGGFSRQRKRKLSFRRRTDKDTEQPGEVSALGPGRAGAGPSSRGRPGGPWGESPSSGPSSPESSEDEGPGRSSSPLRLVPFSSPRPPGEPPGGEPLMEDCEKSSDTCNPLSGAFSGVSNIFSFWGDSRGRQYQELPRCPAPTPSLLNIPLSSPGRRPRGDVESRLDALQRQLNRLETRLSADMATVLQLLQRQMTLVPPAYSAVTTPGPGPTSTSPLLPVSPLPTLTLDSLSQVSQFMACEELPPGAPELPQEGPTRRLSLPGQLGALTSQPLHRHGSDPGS

SMILES	hERG current change (%, negative = inhibition) at 10uM [%]
COc1ccc(/C(N)=C/C(=O)C(C)(C)C)cc1	-5.64
CN(C)CCCN(C(=O)c1ccc(S(=O)(=O)N2CCc3ccccc32)cc1)c1nc2c(Cl)cccc2s1.Cl	-27.6
CCOC(=O)c1c(NC(=O)C2C3C=CC(C3)C2C(=O)O)sc2c1CCC(C)C2 (centres unmarked)	-6.93
COc1ccc(N2CCN(c3cc(C)c4ccc(O)cc4n3)CC2)cc1	-24.4
CCOC(=O)c1csc(NNC=O)n1	6.73
Cc1ccc(CSCC(=O)NCCCN2CCOCC2)cc1	11.4
CCC(C)(C)NC(=O)C1c2ccccc2Oc2ccccc21	23
CC1(C)Cc2cccc(OCC(=O)N3CCN(c4cccc(C(F)(F)F)c4)CC3)c2O1	1.57
NC(=O)c1cc(S(=O)(=O)N2CCN(c3cccc(Cl)c3)CC2)cs1	28.1
COc1ccc(CN2CCN(S(=O)(=O)c3ccc(F)cc3)CC2)c(OC)c1OC.O=C(O)C(=O)O	-23.4
CCN(C(=O)CSc1ccc2c(c1)OCCO2)C1CCS(=O)(=O)C1 (centres unmarked)	9.65
CCNCc1nc2cc(Cl)ccc2c(=O)[nH]1.Cl	4.64
O=C1NC(=O)C(CCc2ccncc2)(CCc2ccncc2)C(=O)N1Cc1ccc(F)cc1	-76.6
Cc1ccc(CS(=O)Cc2ccc(C(=O)N3CCN(c4ccccc4)CC3)o2)cc1 (centres unmarked)	-14.8
COc1ccc(C(=O)C2CCN(C(=O)c3ccc(OC)cc3)CC2)cc1	-77.1
CN1C2C=C(N(C(=O)c3ccc(Cl)cc3)c3ccccc3)CC1CC2.Cl (centres unmarked)	-74
Clc1ccccc1/C=C/C=N/Nc1nc(N2CCOCC2)nc(N2CCOCC2)n1	-58.4
CCn1c(C(=O)NCCCN2CCc3ccccc3C2)cc2sccc21	-64
CC(=O)Nc1ccc(C(=O)NC(C)c2ccc(-n3ccnc3)cc2)cc1 (centres unmarked)	7.74
O=C(COc1ccc(Cl)cc1)NCCNC(=O)c1cnccn1	5.3
O=C(CN1CCN(c2ccc(F)cc2)CC1)N1CCOCC1	12.9
Cn1c(NCc2ccco2)nc2c1c(=O)n(Cc1ccc(Cl)c(Cl)c1)c(=O)n2C	-15.6
Cc1c(C(=O)Nc2c(F)cccc2F)sc2ncnc(N3CCN(c4ccccc4)CC3)c12	-12.2
